Measured values as given in the supplement of paper PMC11732987, “Enantioselective OTUD7B fragment discovery through chemoproteomics screening and high-throughput optimisation” (Communications Chemistry, 2025).
Unmarked numbers belong to inactive results.

Tests used:
Assay in all cases: log2 ratio of Biotin-Ahx-Ub-VS probe labelling (fragment/DMSO); higher = less target engagement (more negative = stronger competition), active = hit call of the paper (q ≤ 0.05, log2 ratio ≤ -1)
Conditions in all cases: compound concentration: 200 uM; treatment time: 3 h
ALG13 = molecular target: T1, ALG13 (UniProt Q9NP73)
T1 sequence (whole entry): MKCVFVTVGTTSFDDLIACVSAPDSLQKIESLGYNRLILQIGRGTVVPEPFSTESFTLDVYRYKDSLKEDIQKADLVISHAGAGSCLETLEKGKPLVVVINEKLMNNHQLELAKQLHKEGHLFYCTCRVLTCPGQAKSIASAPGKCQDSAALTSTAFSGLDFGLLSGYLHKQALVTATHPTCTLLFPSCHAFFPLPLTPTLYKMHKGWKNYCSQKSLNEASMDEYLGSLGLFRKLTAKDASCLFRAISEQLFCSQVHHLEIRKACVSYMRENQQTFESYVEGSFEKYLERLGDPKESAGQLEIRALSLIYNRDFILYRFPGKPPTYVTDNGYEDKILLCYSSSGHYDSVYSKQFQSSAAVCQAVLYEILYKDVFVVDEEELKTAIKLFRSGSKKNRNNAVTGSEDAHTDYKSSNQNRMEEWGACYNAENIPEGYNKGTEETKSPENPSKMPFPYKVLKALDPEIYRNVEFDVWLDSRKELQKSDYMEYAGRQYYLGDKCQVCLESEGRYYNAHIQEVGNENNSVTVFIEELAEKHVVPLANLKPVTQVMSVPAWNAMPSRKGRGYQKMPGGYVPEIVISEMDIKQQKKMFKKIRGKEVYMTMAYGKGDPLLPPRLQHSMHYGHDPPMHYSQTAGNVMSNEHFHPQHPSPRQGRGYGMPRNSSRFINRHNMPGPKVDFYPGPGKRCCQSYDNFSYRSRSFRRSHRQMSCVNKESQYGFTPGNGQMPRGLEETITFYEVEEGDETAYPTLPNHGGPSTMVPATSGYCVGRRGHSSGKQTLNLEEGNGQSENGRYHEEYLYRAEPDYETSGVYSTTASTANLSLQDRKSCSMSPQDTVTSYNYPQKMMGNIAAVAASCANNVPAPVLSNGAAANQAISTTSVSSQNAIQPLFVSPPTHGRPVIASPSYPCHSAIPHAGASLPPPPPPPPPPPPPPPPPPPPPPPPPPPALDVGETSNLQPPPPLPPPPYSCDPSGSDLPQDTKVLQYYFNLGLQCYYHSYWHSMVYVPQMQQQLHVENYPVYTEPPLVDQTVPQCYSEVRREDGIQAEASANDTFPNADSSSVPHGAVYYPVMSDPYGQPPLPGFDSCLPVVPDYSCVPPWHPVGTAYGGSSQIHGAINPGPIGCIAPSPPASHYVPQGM
In short: (§1)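 Average log2 ratios of fragment over vehicle were obtained by unpaired t-test from global-median-normalised Spectronaut label-free quantities. Proteins with ≥2 unique peptides were included. HEK293T lysate (495 µg per sample) was treated in triplicate with fragment at 200 µM or vehicle for 3 h, then with Biotin-Ahx-Ub-VS at 0.5 µM final for 1 h, and labelled DUBs were NeutrAvidin-enriched and run by diaPASEF LC-MS/MS.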

ATXN3 = ATXN3 (UniProt P54252)
In short: as §1

BAP1 = molecular target: T2, BAP1 (UniProt Q92560)
T2 sequence (whole entry): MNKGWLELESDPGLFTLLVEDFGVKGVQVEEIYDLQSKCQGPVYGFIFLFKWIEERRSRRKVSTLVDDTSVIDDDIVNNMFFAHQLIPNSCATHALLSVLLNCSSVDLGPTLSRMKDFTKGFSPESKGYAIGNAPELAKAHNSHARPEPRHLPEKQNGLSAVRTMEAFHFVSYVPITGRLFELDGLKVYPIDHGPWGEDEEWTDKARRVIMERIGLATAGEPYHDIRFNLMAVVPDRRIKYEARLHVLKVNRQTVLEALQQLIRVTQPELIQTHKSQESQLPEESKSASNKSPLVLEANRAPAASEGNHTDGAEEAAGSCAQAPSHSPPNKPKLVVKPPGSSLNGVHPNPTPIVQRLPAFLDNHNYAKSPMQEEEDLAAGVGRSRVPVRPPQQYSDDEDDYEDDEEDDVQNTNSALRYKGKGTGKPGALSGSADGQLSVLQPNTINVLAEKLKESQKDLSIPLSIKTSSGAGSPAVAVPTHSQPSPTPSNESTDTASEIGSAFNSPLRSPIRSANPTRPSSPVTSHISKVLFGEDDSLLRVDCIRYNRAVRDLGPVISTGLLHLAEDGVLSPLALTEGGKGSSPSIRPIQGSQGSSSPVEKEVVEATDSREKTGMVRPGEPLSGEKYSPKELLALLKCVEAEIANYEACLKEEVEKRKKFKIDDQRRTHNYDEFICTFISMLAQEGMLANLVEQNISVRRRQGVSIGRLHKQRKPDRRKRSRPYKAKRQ
In short: as §1

EIF3F = EIF3F (UniProt O00303)
In short: as §1

EIF3H = EIF3H (UniProt O15372)
In short: as §1

FAM105A = molecular target: T3, FAM105A (UniProt Q9NUU6)
T3 sequence (whole entry): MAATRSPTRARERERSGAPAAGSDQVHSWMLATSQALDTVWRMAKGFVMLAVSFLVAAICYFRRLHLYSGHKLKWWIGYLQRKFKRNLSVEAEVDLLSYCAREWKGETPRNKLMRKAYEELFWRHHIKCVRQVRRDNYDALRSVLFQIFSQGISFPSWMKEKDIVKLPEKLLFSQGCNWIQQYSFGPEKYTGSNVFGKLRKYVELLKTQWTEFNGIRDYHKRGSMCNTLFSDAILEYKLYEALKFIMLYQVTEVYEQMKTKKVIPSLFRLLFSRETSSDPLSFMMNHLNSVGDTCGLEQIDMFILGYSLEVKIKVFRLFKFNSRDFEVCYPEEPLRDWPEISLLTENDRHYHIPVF
In short: as §1

OTUB1 = OTUB1 (UniProt Q96FW1)
In short: as §1

OTUD4 = molecular target: T4, OTUD4 (UniProt Q01804)
T4 sequence (whole entry): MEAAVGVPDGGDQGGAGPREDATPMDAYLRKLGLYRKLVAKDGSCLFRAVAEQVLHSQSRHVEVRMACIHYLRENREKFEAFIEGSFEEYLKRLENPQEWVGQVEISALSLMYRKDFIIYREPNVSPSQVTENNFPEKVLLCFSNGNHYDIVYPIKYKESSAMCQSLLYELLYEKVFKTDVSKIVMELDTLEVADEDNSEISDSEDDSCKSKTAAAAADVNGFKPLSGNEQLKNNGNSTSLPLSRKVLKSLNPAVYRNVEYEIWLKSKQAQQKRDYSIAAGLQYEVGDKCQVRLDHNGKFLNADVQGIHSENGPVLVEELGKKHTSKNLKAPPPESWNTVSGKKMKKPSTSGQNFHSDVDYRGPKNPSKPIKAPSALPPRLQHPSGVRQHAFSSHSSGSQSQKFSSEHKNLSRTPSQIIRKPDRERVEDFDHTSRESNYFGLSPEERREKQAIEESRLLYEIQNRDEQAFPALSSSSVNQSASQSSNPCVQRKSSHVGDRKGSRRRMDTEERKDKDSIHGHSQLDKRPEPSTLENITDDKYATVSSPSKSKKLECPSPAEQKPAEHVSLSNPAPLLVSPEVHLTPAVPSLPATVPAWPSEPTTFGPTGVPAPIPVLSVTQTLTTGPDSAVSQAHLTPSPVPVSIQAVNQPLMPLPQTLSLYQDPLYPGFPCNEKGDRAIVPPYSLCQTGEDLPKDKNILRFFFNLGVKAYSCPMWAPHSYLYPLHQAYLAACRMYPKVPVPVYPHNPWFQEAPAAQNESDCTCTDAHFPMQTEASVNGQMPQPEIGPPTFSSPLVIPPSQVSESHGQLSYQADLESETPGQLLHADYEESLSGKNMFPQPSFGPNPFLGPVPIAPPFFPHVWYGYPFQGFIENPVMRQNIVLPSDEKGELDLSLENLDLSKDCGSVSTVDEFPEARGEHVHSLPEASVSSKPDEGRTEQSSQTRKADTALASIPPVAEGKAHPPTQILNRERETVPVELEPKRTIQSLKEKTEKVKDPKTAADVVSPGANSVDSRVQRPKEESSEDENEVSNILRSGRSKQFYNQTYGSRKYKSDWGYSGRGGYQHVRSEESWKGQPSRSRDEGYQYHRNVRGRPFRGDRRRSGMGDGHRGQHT
In short: as §1

OTUD5 = molecular target: T5, OTUD5 (UniProt Q96G74)
T5 sequence (whole entry): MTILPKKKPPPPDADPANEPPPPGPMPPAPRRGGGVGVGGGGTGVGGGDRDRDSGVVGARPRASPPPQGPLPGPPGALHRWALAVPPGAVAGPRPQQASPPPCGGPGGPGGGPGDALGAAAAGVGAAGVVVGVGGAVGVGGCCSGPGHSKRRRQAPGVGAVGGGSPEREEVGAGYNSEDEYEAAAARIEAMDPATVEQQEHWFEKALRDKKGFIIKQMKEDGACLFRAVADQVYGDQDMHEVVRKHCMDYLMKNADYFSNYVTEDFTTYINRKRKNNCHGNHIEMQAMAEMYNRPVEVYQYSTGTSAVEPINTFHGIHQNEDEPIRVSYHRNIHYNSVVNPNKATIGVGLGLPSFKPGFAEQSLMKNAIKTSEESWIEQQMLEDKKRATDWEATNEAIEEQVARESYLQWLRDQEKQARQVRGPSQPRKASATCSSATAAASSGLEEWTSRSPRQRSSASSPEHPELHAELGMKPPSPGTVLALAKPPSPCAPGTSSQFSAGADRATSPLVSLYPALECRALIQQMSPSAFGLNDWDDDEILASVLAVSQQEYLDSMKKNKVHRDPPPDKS
In short: as §1

Chain of ATXN3 (P54252 whole entry): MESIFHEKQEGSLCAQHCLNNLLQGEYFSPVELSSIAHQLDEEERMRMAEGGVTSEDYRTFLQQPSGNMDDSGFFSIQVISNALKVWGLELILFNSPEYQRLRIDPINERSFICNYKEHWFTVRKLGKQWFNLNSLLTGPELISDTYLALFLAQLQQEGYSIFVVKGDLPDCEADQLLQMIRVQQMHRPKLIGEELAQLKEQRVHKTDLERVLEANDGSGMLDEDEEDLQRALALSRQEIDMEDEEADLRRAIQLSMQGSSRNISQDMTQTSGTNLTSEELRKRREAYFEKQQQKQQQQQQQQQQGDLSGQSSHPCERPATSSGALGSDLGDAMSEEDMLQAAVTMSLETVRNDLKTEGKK
Chain of OTUB1 (Q96FW1 whole entry): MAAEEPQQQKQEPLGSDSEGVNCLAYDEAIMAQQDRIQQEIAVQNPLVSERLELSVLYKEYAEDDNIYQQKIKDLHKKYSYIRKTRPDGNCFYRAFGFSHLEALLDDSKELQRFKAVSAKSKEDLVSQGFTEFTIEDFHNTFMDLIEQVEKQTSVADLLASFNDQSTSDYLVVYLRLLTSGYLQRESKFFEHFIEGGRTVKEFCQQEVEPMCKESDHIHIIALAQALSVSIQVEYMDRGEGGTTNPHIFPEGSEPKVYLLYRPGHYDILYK
Chain of EIF3F (O00303 whole entry): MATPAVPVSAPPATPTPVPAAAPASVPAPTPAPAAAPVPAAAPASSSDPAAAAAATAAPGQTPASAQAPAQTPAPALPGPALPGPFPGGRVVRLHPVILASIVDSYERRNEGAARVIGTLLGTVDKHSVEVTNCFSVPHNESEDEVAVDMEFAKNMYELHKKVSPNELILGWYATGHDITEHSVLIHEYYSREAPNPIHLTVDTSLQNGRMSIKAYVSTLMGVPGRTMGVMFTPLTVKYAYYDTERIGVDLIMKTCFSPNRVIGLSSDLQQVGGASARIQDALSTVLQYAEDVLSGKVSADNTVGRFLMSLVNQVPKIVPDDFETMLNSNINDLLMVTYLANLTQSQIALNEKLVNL
Chain of EIF3H (O15372 whole entry): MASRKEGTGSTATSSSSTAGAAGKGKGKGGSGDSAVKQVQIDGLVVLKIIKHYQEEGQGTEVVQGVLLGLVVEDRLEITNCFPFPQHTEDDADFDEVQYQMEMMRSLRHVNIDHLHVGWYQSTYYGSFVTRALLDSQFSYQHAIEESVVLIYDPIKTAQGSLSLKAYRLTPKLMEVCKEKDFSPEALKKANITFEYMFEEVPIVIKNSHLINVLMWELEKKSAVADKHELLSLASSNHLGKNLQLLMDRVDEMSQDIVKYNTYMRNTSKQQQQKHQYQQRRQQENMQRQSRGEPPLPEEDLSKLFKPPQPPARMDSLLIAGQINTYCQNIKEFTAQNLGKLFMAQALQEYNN

CS(=O)(=O)c1ccc(NC(=O)CCl)cc1
log2 ratio of Biotin-Ahx-Ub-VS probe labelling (ALG13): -0.729
log2 ratio of Biotin-Ahx-Ub-VS probe labelling (ATXN3): -0.511
log2 ratio of Biotin-Ahx-Ub-VS probe labelling (BAP1): -4.05 (active)
log2 ratio of Biotin-Ahx-Ub-VS probe labelling (EIF3F): -0.0107
log2 ratio of Biotin-Ahx-Ub-VS probe labelling (EIF3H): 0.14
log2 ratio of Biotin-Ahx-Ub-VS probe labelling (FAM105A): -0.0733
log2 ratio of Biotin-Ahx-Ub-VS probe labelling (OTUB1): -0.133
log2 ratio of Biotin-Ahx-Ub-VS probe labelling (OTUD4): -0.368
log2 ratio of Biotin-Ahx-Ub-VS probe labelling (OTUD5): -0.613
